Reference: publication PMC9911399, “Two distinct binding modes provide the RNA-binding protein RbFox with extraordinary sequence specificity”
Substitutions are numbered along the chain they refer to; changes in the protein carry UniProt numbers. In all, about 16,000 sequences were measured (“ka relative to ugcaugu”: median about 0.0091, highest 2% from about 0.032 on). The full list was thinned out, with the highest values kept by preference.

T1: RBFOX1 RRM (Homo sapiens, UniProt Q9NWB1 109-208)
T1 sequence: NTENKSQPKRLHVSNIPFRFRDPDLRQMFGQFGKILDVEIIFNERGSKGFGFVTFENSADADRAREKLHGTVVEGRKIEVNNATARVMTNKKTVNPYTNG

B1: ACUAAUA (DNA:RNA)
RNA: GGGAGACCGGAAUUCAGAUUGUCCACUAAUAUUAAAUCCCGUCGUAGCCACCA
DNA 1: CAATCTGAATTCCGGTCTCCC
DNA 2: TGGTGGCTACGACGGGATT
B2: UCAUCUC (DNA:RNA)
RNA: B1 RNA with A25U, U27A, A28U, A29C, A31C
DNA 1: CAATCTGAATTCCGGTCTCCC
DNA 2: TGGTGGCTACGACGGGATT
B3: ACUUGAA (DNA:RNA)
RNA: B1 RNA with A28U, A29G, U30A
DNA 1: CAATCTGAATTCCGGTCTCCC
DNA 2: TGGTGGCTACGACGGGATT
B4: UAACAGC (DNA:RNA)
RNA: B1 RNA with A25U, C26A, U27A, A28C, U30G, A31C
DNA 1: CAATCTGAATTCCGGTCTCCC
DNA 2: TGGTGGCTACGACGGGATT
B5: CCUUGGA (DNA:RNA)
RNA: B1 RNA with A25C, A28U, A29G, U30G
DNA 1: CAATCTGAATTCCGGTCTCCC
DNA 2: TGGTGGCTACGACGGGATT
B6: UGAGAAC (DNA:RNA)
RNA: B1 RNA with A25U, C26G, U27A, A28G, U30A, A31C
DNA 1: CAATCTGAATTCCGGTCTCCC
DNA 2: TGGTGGCTACGACGGGATT
B7: GACUAUG (DNA:RNA)
RNA: B1 RNA with A25G, C26A, U27C, A28U, A31G
DNA 1: CAATCTGAATTCCGGTCTCCC
DNA 2: TGGTGGCTACGACGGGATT
B8: UAACGUU (DNA:RNA)
RNA: B1 RNA with A25U, C26A, U27A, A28C, A29G, A31U
DNA 1: CAATCTGAATTCCGGTCTCCC
DNA 2: TGGTGGCTACGACGGGATT
B9: GCGCAGA (DNA:RNA)
RNA: B1 RNA with A25G, U27G, A28C, U30G
DNA 1: CAATCTGAATTCCGGTCTCCC
DNA 2: TGGTGGCTACGACGGGATT
B10: CGCCACG (DNA:RNA)
RNA: B1 RNA with A25C, C26G, U27C, A28C, U30C, A31G
DNA 1: CAATCTGAATTCCGGTCTCCC
DNA 2: TGGTGGCTACGACGGGATT
B11: CGCGUCG (DNA:RNA)
RNA: GGGAGACCGGAAUUCAGAUUGUCCCGCGUCGUUAAAUCCCGUCGUAGCCACCA
DNA 1: CAATCTGAATTCCGGTCTCCC
DNA 2: TGGTGGCTACGACGGGATT
B12: GCACGCU (DNA:RNA)
RNA: B1 RNA with A25G, U27A, A28C, A29G, U30C, A31U
DNA 1: CAATCTGAATTCCGGTCTCCC
DNA 2: TGGTGGCTACGACGGGATT
B13: GCGCACG (DNA:RNA)
RNA: B1 RNA with A25G, U27G, A28C, U30C, A31G
DNA 1: CAATCTGAATTCCGGTCTCCC
DNA 2: TGGTGGCTACGACGGGATT
B14: CGCACGC (DNA:RNA)
RNA: B11 RNA with G28A, U29C, C30G, G31C
DNA 1: CAATCTGAATTCCGGTCTCCC
DNA 2: TGGTGGCTACGACGGGATT
B15: GCACCCG (DNA:RNA)
RNA: B11 RNA with C25G, G26C, C27A, G28C, U29C
DNA 1: CAATCTGAATTCCGGTCTCCC
DNA 2: TGGTGGCTACGACGGGATT
B16: GCACGUC (DNA:RNA)
RNA: B1 RNA with A25G, U27A, A28C, A29G, A31C
DNA 1: CAATCTGAATTCCGGTCTCCC
DNA 2: TGGTGGCTACGACGGGATT
B17: GCGCACC (DNA:RNA)
RNA: B1 RNA with A25G, U27G, A28C, U30C, A31C
DNA 1: CAATCTGAATTCCGGTCTCCC
DNA 2: TGGTGGCTACGACGGGATT
B18: GCGUCCG (DNA:RNA)
RNA: B11 RNA with C25G, G26C, C27G, G28U, U29C
DNA 1: CAATCTGAATTCCGGTCTCCC
DNA 2: TGGTGGCTACGACGGGATT
B19: GCACGCG (DNA:RNA)
RNA: B11 RNA with C25G, G26C, C27A, G28C, U29G
DNA 1: CAATCTGAATTCCGGTCTCCC
DNA 2: TGGTGGCTACGACGGGATT
B20: GCACCGC (DNA:RNA)
RNA: B1 RNA with A25G, U27A, A28C, A29C, U30G, A31C
DNA 1: CAATCTGAATTCCGGTCTCCC
DNA 2: TGGTGGCTACGACGGGATT

target: T1, RBFOX1 RRM; experiment: EMSA; HiTS-Eq, 1 nM pool, 10 min; buffer printed only for the single-RNA assays: 10 mM Tris pH 7.5, 150 mM NaCl, 3.4 mM EDTA, 0.001% NP-40, 30 C; details: tags: His6 N-terminal (pET28a); label: 5' 32P
In short: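 A pool of RNA with 7 randomized nucleotides, 5′-radiolabelled and with DNA-annealed flanks, was equilibrated at 1 nM for 10 min in 50 µL with purified RbFox RRM, wild type or mutant, across increasing protein concentrations. Free RNA was separated by 8% native PAGE, excised, reverse-transcribed, barcoded by PCR and sequenced. Relative association constants were obtained from read-count changes of each RNA species versus the control reaction and normalised to the cognate motif.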

Binder | binding signal
B1 | 0.00101 KA relative to UGCAUGU
B2 | 0.00423 KA relative to UGCAUGU
B3 | 0.0101 KA relative to UGCAUGU
B4 | 0.00375 KA relative to UGCAUGU
B5 | 0.00739 KA relative to UGCAUGU
B6 | 0.0124 KA relative to UGCAUGU
B7 | 0.0187 KA relative to UGCAUGU
B8 | 0.00814 KA relative to UGCAUGU
B9 | 0.0118 KA relative to UGCAUGU
B10 | 0.0114 KA relative to UGCAUGU
B11 | 0.0133 KA relative to UGCAUGU
B12 | 0.0317 KA relative to UGCAUGU
B13 | 0.062 KA relative to UGCAUGU
B14 | 0.0306 KA relative to UGCAUGU
B15 | 0.00754 KA relative to UGCAUGU
B16 | 0.0416 KA relative to UGCAUGU
B17 | 0.0133 KA relative to UGCAUGU
B18 | 0.0136 KA relative to UGCAUGU
B19 | 0.0376 KA relative to UGCAUGU
B20 | 0.00949 KA relative to UGCAUGU
